# PubChem BioAssay (EPA / NIEHS)
# Results filed as inconclusive are left out. The source made the active and inactive calls. Rule for the calls, unless noted: active = hit-call score of the fitted dose curve at least 0.9, where 1 is the maximum; inactive = score below 0.9.
# Assay: Tanguay_ZF_120hpf_TR_legacy: (Legacy) Oregon State University Tanguay Lab 120 Hour Post-fertilization zebrafish Assay for Touch Response (AID 2283667; active = hit-call score of the fitted dose curve at least 0.9, where 1 is the maximum)
# Method in brief: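 5D WT embryos; static exposure to 120 hpf, 28C, sealed/dark; DMSO 0.64% v/v final. TR scored present/absent; dead embryos excluded. Pos ctrl 5uM trimethyltin chloride.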
row,SMILES,outcome
1,O=[N+]([O-])c1ccc(Cl)c(Cl)c1,inactive
2,CC(Cc1ccc(OCC(=O)O)cc1)NCC(O)c1csc(C(F)(F)F)n1 (stereo not drawn),inactive
3,CN(C)C(=O)Cl,inactive
4,CCOS(=O)(=O)OCC,inactive
5,CCCCc1ccccc1,inactive

# Assay: CEETOX_H295R_MTT_cell_viability: Viability Assessment in the CeeTox HT-H295R MTT Assay (AID 2283718);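 for AC50: curve fitted both ways so AC50 may mark viability loss or gain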
# Method in brief: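 MTT reduction (0.5 mg/ml, 4 h at 37 C; absorbance at 570 and 650 nm) gave viability as background-corrected percent change versus controls. H295R cells had 48 h forskolin (10 uM) prestimulation, then 48 h chemical exposure at 0.1% DMSO.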
SMILES,AC50,outcome
Nc1ccc2ccccc2c1,23.9 µM (active),
CCOP(=S)(NC(C)C)Oc1ccccc1C(=O)OC(C)C (stereo not drawn),,inactive
CCOc1ccc(C(C)(C)COCc2cccc(Oc3ccccc3)c2)cc1,,inactive
COP(N)(=S)OC,,inactive
CCOP(=S)(OCC)SCS(=O)(=O)CC,,inactive
Nc1ccc(Cl)cc1,,inactive
CCCCOCCOP(=O)(OCCOCCCC)OCCOCCCC,,inactive
CC(C)Nc1ccc(Nc2ccccc2)cc1,,inactive
CCOC(=O)c1ccccc1N,,inactive
Nc1ccc([N+](=O)[O-])cc1Cl,,inactive
N#Cc1c(-c2ccc(Cl)cc2)[nH]c(C(F)(F)F)c1Br,0.289 µM (active),
Cc1cccc(N)c1,,inactive
Oc1ccc(I)cc1,,inactive
O=S(=O)(c1ccc(O)cc1)c1ccc(O)cc1,,inactive
CCOP(=S)(OCC)SCn1nnc2ccccc2c1=O,,inactive
ClC(Cl)=C(c1ccc(Cl)cc1)c1ccccc1Cl,,inactive
CO/N=C(/C(=O)OC)c1ccccc1COc1ccccc1C,5.04 µM (active),
CCCCc1ccc(O)cc1,,inactive
CC(=O)c1ccc(-c2ccccc2)cc1,,inactive
O=S1(=O)OCC2C(CO1)C1(Cl)C(Cl)=C(Cl)C2(Cl)C1(Cl)Cl (stereo not drawn),,inactive

# Assay: Tanguay_ZF_120hpf_ActivityScore_legacy: (Legacy) Oregon State University Tanguay Lab 120 Hour Post-fertilization zebrafish Assay Score for Activity (AID 2283742; active = hit-call score of the fitted dose curve at least 0.9, where 1 is the maximum;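 for AC50: dechorionated Tropical 5D wild-type zebrafish embryos held singly per well; static exposure from 6 hpf until 120 hpf at 28 °C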)
# Method in brief: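 Embryos are staged, enzymatically dechorionated at 4 hpf, placed individually at 6 hpf, then held in test chemical (0.64% DMSO) at 28C until 120 hpf. Mortality and malformations are scored by brightfield, with non-mortality endpoints skipped for dead embryos.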
SMILES,outcome,AC50
CC(C)(C)OOC(C)(C)C,inactive,
O=[N+]([O-])c1ccc(Cl)c(Cl)c1,inactive,
CC(Cc1ccc(OCC(=O)O)cc1)NCC(O)c1csc(C(F)(F)F)n1 (stereo not drawn),inactive,
CN(C)C(=O)Cl,inactive,
Nc1ccc2ccccc2c1,,36.8 µM (active)
CCOc1ccc(C(C)(C)COCc2cccc(Oc3ccccc3)c2)cc1,inactive,
O=P1(N(CCCl)CCCl)NCCCO1 (stereo not drawn),inactive,
CCOS(=O)(=O)OCC,inactive,
Nc1ccc(Cl)cc1,inactive,
CCCCc1ccccc1,inactive,
Cc1cccc(N)c1,inactive,
ClC(Cl)(Cl)c1ccccc1,inactive,
Cc1ccc([N+](=O)[O-])cc1C,inactive,
